Assay [1] addresses Mitogen-activated protein kinase 10 (Mus musculus) (UniProt Q61831). Put plainly: JNK3 AlphaScreen Assay (AID 530; active = well fitted curve in either direction with a large enough effect, not every such curve was filed as active;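 also: kinase came from lysate of stimulated human HepG2 cells; signal reports phosphorylation of biotinylated GST-cJun 1-79 at Ser73 with 10 µM ATP; series mostly up to about 57 µM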). The method, boiled down: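 Pre-activated (IL-1β/TNFα) JNK3 in HepG2 lysates phosphorylates biotin-GST-cJun(1-79), 10 uM ATP; anti-phospho-cJun(Ser73) AlphaScreen read at room temperature, pH 7.6 Tris buffer. Compounds pre-incubated 15 min as titrations.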
(In general: Alpha assays give light when donor and acceptor beads are brought close together.)

For assay [2], the target named is Cytochrome P450 3A4 (Homo sapiens) (UniProt P08684). The assay can be described thus: qHTS Assay for Inhibitors and Substrates of Cytochrome P450 3A4 (AID 884). Also: potency is read from the fitted curve at half-maximal effect; nearly all actives have a fitted effect of over 50% in size. In outline: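 20 nM human CYP3A4 with 25 uM Luciferin-PPXE (at KM) in 200 mM KPO4, preincubated 10 min with compound; NADPH regeneration started a 60 min RT reaction. Luciferin detected by luminescence, normalized to 57 uM ketoconazole as full inhibition.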
Chain of Cytochrome P450 3A4 (Homo sapiens) (P08684 whole entry, looked up): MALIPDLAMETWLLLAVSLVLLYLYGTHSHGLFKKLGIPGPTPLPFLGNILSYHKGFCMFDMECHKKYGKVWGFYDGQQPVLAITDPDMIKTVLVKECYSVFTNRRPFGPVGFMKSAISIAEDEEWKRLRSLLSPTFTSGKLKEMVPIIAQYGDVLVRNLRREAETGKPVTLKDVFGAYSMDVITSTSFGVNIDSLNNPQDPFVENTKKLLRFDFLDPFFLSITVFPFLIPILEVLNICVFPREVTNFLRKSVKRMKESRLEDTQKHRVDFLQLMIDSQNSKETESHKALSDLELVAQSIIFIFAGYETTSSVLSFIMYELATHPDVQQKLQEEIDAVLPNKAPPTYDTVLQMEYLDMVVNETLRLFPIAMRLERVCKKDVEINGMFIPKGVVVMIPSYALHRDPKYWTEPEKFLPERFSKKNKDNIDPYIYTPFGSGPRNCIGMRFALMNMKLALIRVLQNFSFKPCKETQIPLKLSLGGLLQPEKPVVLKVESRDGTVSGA

Assay [3] has the same target. The assay can be described thus: qHTS Assay for Activators of Cytochrome P450 3A4 (AID 885). Also: nearly all actives have a fitted effect of over 65% in size. In outline: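 Signal was normalized against complete inhibition by 57 uM ketoconazole. The reaction used 20nM CYP3A4 with 25uM Luciferin-PPXE, 10-min compound preincubation and a 60-min NADPH-supported step at RT.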
A general note: In qHTS, concentration-response curves come from the screen itself.

The target in assay [4] is Calcium and integrin-binding protein 1 (Homo sapiens) (UniProt Q99828). Put plainly: Primary qHTS for Identification of Calcium Integrin Binding Protein 1 (CIB1) Competitor (AID 1508620).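 Also: GST tagged CIB1 binding a fluorescein labelled alphaIIb integrin peptide tracer; top concentration of the series differs between compounds.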 The method, boiled down:
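Fluorescence polarization competition: GST-tagged CIB1 (1 uM final) preincubated with compound 15 min at room temperature, then FITC-labelled alphaIIb peptide (100 nM final) added. After 15 min at room temperature, polarization read at Ex 480/Em 540.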

Inconclusive results are not listed. Where a call stands in place of a potency, no number is given. Calls of active or inactive are those of the source. Unless noted, calls follow the shape of the dose curve; as a rule, active = well fitted curve in the direction sought with a large enough effect; inconclusive = small, poorly fitted or top-dose-only effect, or another doubt; inactive = no such curve, though single readings can be large; an effect the other way counts as inactive or inconclusive.

Chain of Calcium and integrin-binding protein 1 (Homo sapiens) (Q99828 whole entry, looked up): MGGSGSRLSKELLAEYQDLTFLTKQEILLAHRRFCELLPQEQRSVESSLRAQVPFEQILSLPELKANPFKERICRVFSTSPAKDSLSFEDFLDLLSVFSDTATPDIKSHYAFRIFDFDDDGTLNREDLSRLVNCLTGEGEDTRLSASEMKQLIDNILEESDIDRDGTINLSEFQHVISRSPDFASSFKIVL

As for `CCCn1c(-c2ccc(F)cc2)nc2c(N3CCCN(Cc4ccccc4)CC3)nc(C)nc21`, the call in assay [1] was inactive. The Potency in assay [2] is 3.16 µM (active). Further, the Potency result in assay [3] and in assay [4] was “inactive” each time.
For `CCCCNc1nc(C)nc2c1nc(-c1ccccc1)n2CC(C)(C)CN(C)C`, the result in assay [1] was inactive. Also, in assay [2], the Potency is 10 µM (active). Moreover, the Potency result in assay [3] and in assay [4] was “inactive” throughout.
Consider `CCCn1c(-c2ccc(F)cc2)nc2c(NCCN3CCSCC3)nc(C)nc21`, for which the outcome in assay [1] was inactive. Also, the Potency in assay [2] was 20 µM (active). Moreover, the Potency result in assay [3] and in assay [4] was “inactive” each time.
On to `CCN(CC)CCCCn1c(-c2ccccc2)nc2c(NCc3ccccc3)nc(C)nc21`, for which the compound was classed as inactive in assay [1]. Further, in assay [2], the Potency was 7.94 µM (active). The Potency entry in assay [3] and in assay [4] was “inactive” in each case.
As to `CCCCNc1nc(C)nc2c1nc(-c1ccccc1)n2CCCN1CCCCC1C` (centres undefined), in assay [1], the outcome was inactive. The Potency in assay [2] was 6.31 µM (active). Besides, the Potency result in assay [3] and in assay [4] was “inactive” each time.
`Cc1nc(N2CCOCC2)c2nc(-c3ccccc3)n(CCN3CCCCC3)c2n1`: the compound was classed as inactive in assay [1]. Besides, in assay [2], the Potency was 2.51 µM (active). The Potency entry in assay [3] and in assay [4] was “inactive” each time.
As for `COCCNc1nc(C)nc2c1nc(-c1ccccc1)n2CCN1CCCCC1`, the compound was classed as inactive in assay [1]. For the same compound, the Potency in assay [2] is 10 µM (active). The Potency entry in assay [3] and in assay [4] was “inactive” throughout.
For `CCCn1c(-c2ccc(F)cc2)nc2c(N3CCN(CCC(=O)OCC)CC3)nc(C)nc21`, the outcome in assay [1] was inactive. Also, the Potency in assay [2] was 12.6 µM (active). Besides, the Potency result in assay [3] and in assay [4] was “inactive” each time.
For the compound `CCCn1c(-c2ccc(F)cc2)nc2c(NCCCN3CCOCC3)nc(C)nc21`, the compound was classed as inactive in assay [1]. Besides, in assay [2], the Potency is 5.01 µM (active). For the same compound, the Potency entry in assay [3] and in assay [4] was “inactive” in each case.
For `CCN(CC)CCCC(C)n1c(-c2ccccc2)nc2c(N3CCOCC3)nc(C)nc21` (centres undefined), the outcome in assay [1] was inactive. For the same compound, the Potency entry in assay [3] and in assay [4] was “inactive” throughout.
Consider `CCN(CC)CCCC(C)n1c(-c2ccccc2)nc2c(NC3CCCCC3)nc(C)nc21` (centres undefined), for which the compound was called inactive in assay [1]. In assay [2], the Potency was 12.6 µM (active). The Potency result in assay [3] and in assay [4] was “inactive” throughout.
`Cc1nc(NC2CCCCC2)c2nc(-c3ccccc3)n(CCCN3CCCCC3C)c2n1` (centres undefined): in assay [1], the compound was called inactive. Further, the Potency in assay [2] is 10 µM (active). For the same compound, the Potency entry in assay [3] and in assay [4] was “inactive” each time.
For `CCN1CCCC1Cn1c(-c2ccccc2)nc2c(NCc3ccccc3)nc(C)nc21` (centres undefined), in assay [1], the result was inactive. Moreover, the Potency in assay [2] is 5.01 µM (active). For the same compound, the Potency result in assay [3] and in assay [4] was “inactive” each time.
Consider `Cc1nc(NCc2ccccc2)c2nc(-c3ccccc3)n(CC(C)(C)CN(C)C)c2n1`, for which the result in assay [1] was inactive. Moreover, the Potency in assay [2] is 3.98 µM (active). The Potency result in assay [3] and in assay [4] was “inactive” in each case.
In the case of `Cc1nc(NCc2ccccc2)c2nc(-c3ccccc3)n(CCN3CCCC3)c2n1`, the compound was called inactive in assay [1]. Also, in assay [2], the Potency was 10 µM (active). Besides, the Potency result in assay [3] and in assay [4] was “inactive” throughout.
Take `CCCn1c(C)nc2c(NCCN3CCOCC3)nc(C)nc21`: in assay [1], the compound was classed as inactive. Moreover, the Potency result in assay [3] and in assay [4] was “inactive” throughout.
`CCCCNc1nc(C)nc2c1nc(-c1ccccc1)n2CCN1CCCCC1`: the result in assay [1] was inactive. The Potency in assay [2] was 3.16 µM (active). Further, the Potency entry in assay [3] and in assay [4] was “inactive” each time.
For the compound `CCN1CCCC1Cn1c(-c2ccccc2)nc2c(NC3CCCCC3)nc(C)nc21` (centres undefined), the call in assay [1] was inactive. The Potency in assay [2] was 12.6 µM (active). Moreover, the Potency result in assay [3] and in assay [4] was “inactive” throughout.
In the case of `CCCn1c(-c2ccc(F)cc2)nc2c(NCCCN3CCCCC3C)nc(C)nc21` (centres undefined), the compound was classed as inactive in assay [1]. For the same compound, the Potency in assay [2] was 10 µM (active). For the same compound, the Potency result in assay [3] and in assay [4] was “inactive” in each case.
For `CCN(CC)CCn1c(-c2ccccc2)nc2c(NCc3ccccc3)nc(C)nc21`, the result in assay [1] was inactive. In addition, the Potency in assay [2] was 12.6 µM (active). For the same compound, the Potency entry in assay [3] and in assay [4] was “inactive” throughout.
On to `CCN(CC)CCCC(C)n1c(-c2ccccc2)nc2c(NCc3ccccc3)nc(C)nc21` (centres undefined), for which the compound was called inactive in assay [1]. In assay [2], the Potency is 5.01 µM (active). For the same compound, the Potency result in assay [3] and in assay [4] was “inactive” in each case.
With `Cc1nc(NCc2ccccc2)c2nc(-c3ccccc3)n(CCCN3CCCCC3C)c2n1` (centres undefined), the compound was classed as inactive in assay [1]. The Potency in assay [2] was 5.01 µM (active). In addition, the Potency result in assay [3] and in assay [4] was “inactive” each time.
Consider `Cc1nc(N2CCOCC2)c2nc(-c3ccccc3)n(CCCN3CCOCC3)c2n1`, for which, in assay [1], the outcome was inactive. Moreover, the Potency in assay [2] is 15.8 µM (active). The Potency result in assay [3] and in assay [4] was “inactive” in each case.
For the compound `Cc1nc(NCc2ccccc2)c2nc(-c3ccccc3)n(CCN(C)C)c2n1`, the compound was called inactive in assay [1]. The Potency result in assay [3] and in assay [4] was “inactive” in each case.
Consider `Cc1nc(NCc2ccccc2)c2nc(-c3ccccc3)n(C(C)CN(C)C)c2n1` (centres undefined), for which the outcome in assay [1] was inactive. In addition, the Potency entry in assay [3] and in assay [4] was “inactive” in each case.
For `CCCCNc1nc(C)nc2c1nc(-c1ccccc1)n2C(C)CCCN(CC)CC` (centres undefined), the compound was called inactive in assay [1]. Besides, the Potency result in assay [3] and in assay [4] was “inactive” each time.
